Screening data (PubChem BioAssay)
TSHR ag – activates the human thyroid stimulating hormone receptor | 73,000 tested, 0.48% active | HEK293-CNG-TSHR cells (CNG channel as cAMP sensor), membrane potential dye, cAMP | P16473 | Potency, µM (series often up to 57.1 µM), for inactives: at the highest dose activation, hits mostly activators; active = well fitted activation curve with a large enough effect in the main read-out, with a control signal flat, not every such curve was filed as active; inconclusive = small, poorly fitted or top-dose-only effect, or a change in a side signal; inactive = no such curve, though single readings can be large or run the other way; % of control where 0% means no effect;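 also: the control signal comes from parental cells without the receptor; potency is read from the fitted curve at half-maximal effect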
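cAMP rise detected as CNG-channel membrane depolarization by fluorescent dye (emission 590 nm), 30 min after compound, following 60 min dye loading containing 100 uM RO 20-1724 at room temperature. Cells: TSHR/CNG HEK 293, with parental CNG HEK 293 as control.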
Epigenetic mod – derepresses silenced GFP locus in mouse C127i cells; mouse C127i GFP locus derepression, cytometry, 30 h; 68,000 tested, 0.09% active; Potency, µM (doses to about 46.1 µM), inactives show at the highest dose GFP derepression (activation); also: % of control where 0% means no effect
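Murine C127i mammary cells carrying a silenced, stably integrated CMV-driven GFP reporter were treated with compound for 30 hours at 37 C. After PBS washes, GFP-positive cells were counted by laser-scanning microplate cytometry.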
HEK293 cAMP ctrl – raises cAMP in parental HEK293 cells, TSHR agonist counter-screen; parental HEK293 CNG cAMP sensor, membrane potential fluorescence; Potency, µM (doses to about 57.1 µM), without a hit: at the highest dose activation, actives largely listed as activators; 73,000 tested, 2.5% active; AID 938; also: potency is read from the fitted curve at half-maximal effect; % of control where 0% means no effect; nearly all actives have a fitted effect of over 55% in size
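Parental HEK 293 cells stably expressing a cAMP-gated CNG channel were loaded with membrane potential dye containing 100 uM RO 20-1724 for 60 min. Compound added for 30 min; depolarization read as fluorescence intensity at 590 nm.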
HBB splicing – hemoglobin beta splicing modulation; HBB splicing reporter cell assay, activation; EGFP reporter with mutant IVS2-654 intron; response scale: normalised to 500 nM splice-correcting PNA; 65,000 tested, 0.06% active; Potency, µM (highest dose often 46.1 µM), for inactives: at the highest dose activation, hits mostly activators; AID 925; also: potency is read from the fitted curve at half-maximal effect; 0% is about no effect
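Compounds were applied for 2 days to HeLa EGFP-654 cells, 500/well in Optimem with 2% FCS. The reporter's EGFP is disrupted by mis-splicing of beta-globin intron IVS2-654. Readout: summed well GFP fluorescence from 488 nm laser scanning; reference was 500 nM antisense […] 654 PNA.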
UbGFP stabilizer – ubiquitin-GFP accumulation via proteasome inhibition; Potency, µM (series often up to 45.9 µM), without a hit: top-dose activation (GFP accumulation), actives largely listed as activators; 67,000 tested, under 10 active; Ubiquitin-GFP reporter cells, proteasome inhibition, GFP fluorescence; response scale: untreated = 0%, 10 µM MG-132 = 100%; active = well fitted activation curve with a large enough effect, not every such curve was filed as active; inconclusive = small, poorly fitted or top-dose-only effect, or another doubt; inactive = no such curve, though single readings can be large or run the other way; also: potency is read from the fitted curve at half-maximal effect
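Proteasome blockade was scored as a rise in GFP-expressing U2OS cells carrying a ubiquitin(G76V)-GFP construct, imaged after 4 hr compound treatment at 37 °C across a 46 uM–2.9 nM series.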
* = called active by the depositor; [ ] = another dose, or the depositor's remark. Shown are actives, neighbours in structure and some others; about 3% of the full set was active somewhere. Unless noted, calls follow the shape of the dose curve; as a rule, active = well fitted curve in the direction sought with a large enough effect; inconclusive = small, poorly fitted or top-dose-only effect, or another doubt; inactive = no such curve, though single readings can be large; an effect the other way counts as inactive or inconclusive.

For NCCC[C@@H](CC(=O)N[C@@H]1CCCC[C@H]1C(=O)N[C@H](CC(=O)N[C@@H](CCC(=O)O)CC(=O)O)Cc1ccccc1)NC(=O)C[C@H](Cc1ccccc1)NC(=O)[C@@H]1CCCC[C@H]1N the results were TSHR ag inconclusive, HEK293 cAMP ctrl 0.032µM* and HBB splicing 0%.
`Cc1nonc1NC(=O)CSc1nnc(-c2ccoc2C)n1C` gave TSHR ag 3%, Epigenetic mod 3%, HEK293 cAMP ctrl 10%, HBB splicing 2%[57.5 µM] and UbGFP stabilizer -2%.
Cc1ccc2c(c1)N(CC(=O)NCCN1CCOCC1)C(=O)CO2 was read as TSHR ag 4%, HEK293 cAMP ctrl 0%, HBB splicing 0% and UbGFP stabilizer 2%.
For COc1ncc2nc(-c3ccccc3)c(=O)n(-c3ccccc3)c2n1 the results were TSHR ag 3%, Epigenetic mod 0%[9.22 µM], HEK293 cAMP ctrl -1%, HBB splicing -1% and UbGFP stabilizer 3%.
CNc1ccc(O)cc1 was read as TSHR ag -4%, HEK293 cAMP ctrl 27% and HBB splicing -1%.
O=C(Nc1nccs1)c1c(O)c2cccc3c2n(c1=O)CCC3 was read as TSHR ag inconclusive, Epigenetic mod -1%, HEK293 cAMP ctrl 1.3µM* and UbGFP stabilizer -4%.
Screening Cc1ccc(NC(=O)c2ccccc2C(=O)O)cc1C returned TSHR ag -2%[11.4 µM], Epigenetic mod -2%[9.22 µM], HEK293 cAMP ctrl 10%[11.4 µM], HBB splicing 5%[9.22 µM] and UbGFP stabilizer -5%[9.17 µM].
For COc1ccc(-c2cnnc(CCCn3ccnc3-c3ccccc3)n2)cc1 the results were TSHR ag 7%[11.4 µM], HEK293 cAMP ctrl 17%[11.4 µM] and HBB splicing -3%[9.22 µM].
For CCN1C(=S)SC(=O)C1=C1C=C(C)N(Cc2ccco2)C(C)=C1 the results were TSHR ag -21%, Epigenetic mod 8%, HEK293 cAMP ctrl -11%, HBB splicing 13µM* and UbGFP stabilizer -8%.
For COc1cccc2c(=O)n(CC(=O)NC3CCCC3)ccc12 the results were TSHR ag 1.3µM*, HEK293 cAMP ctrl 1%, HBB splicing 0% and UbGFP stabilizer -5%.
Cc1ccc(S(=O)(=O)Nc2cccc(-c3cn4ccsc4n3)c2)cc1 was read as TSHR ag 56%, Epigenetic mod 2%, HEK293 cAMP ctrl 21%, HBB splicing 0% and UbGFP stabilizer 3%.
Screening [C-]#[N+]/C(C#N)=C\c1cc(C(C)(C)C)c(O)c(C(C)(C)C)c1 returned TSHR ag inconclusive, HEK293 cAMP ctrl 2.5µM* and HBB splicing -1%.
Cc1cc(C)n(-c2nnc(C)n2/N=C/c2cc(Br)ccc2OCc2ccccc2)n1 was read as TSHR ag inconclusive, Epigenetic mod -4%, HEK293 cAMP ctrl 3.2µM*, HBB splicing -2%[0.0738 µM] and UbGFP stabilizer -1%[9.17 µM].
`COc1ccccc1CNc1cc(-c2cccnc2)ncn1` gave TSHR ag inconclusive, Epigenetic mod -5%[9.22 µM], HEK293 cAMP ctrl inconclusive, HBB splicing -1% and UbGFP stabilizer -9%.
For COc1ccc([C@@H]2CC(=O)c3c(O)cc(O[C@@H]4O[C@@H](CO[C@@H]5O[C@@H](C)[C@@H](O)[C@@H](O)[C@H]5O)[C@@H](O)[C@@H](O)[C@H]4O)cc3O2)cc1O the results were TSHR ag -1%, Epigenetic mod -2%[9.22 µM], HEK293 cAMP ctrl -2% and UbGFP stabilizer -4%.
For CCOC(=O)c1cc(C)n(CCc2ccccc2)c1C the results were TSHR ag inconclusive, Epigenetic mod -2%, HEK293 cAMP ctrl 25µM*, HBB splicing -2% and UbGFP stabilizer 0%.
`CCn1c(=S)sc2c(=O)n(-c3ccccc3)c(SC)nc21` gave TSHR ag inconclusive, Epigenetic mod -4%, HEK293 cAMP ctrl 25µM* and HBB splicing -2%[0.369 µM].
Cn1cccc1-c1nc2ccccc2n1Cc1ccccc1 was read as TSHR ag inconclusive, Epigenetic mod 0%, HEK293 cAMP ctrl 32µM*, HBB splicing -1% and UbGFP stabilizer 11%.
Screening O=C(Nc1ccccc1N1CCN(c2ccc(F)cc2)CC1)C1CCCCC1 returned TSHR ag inconclusive, Epigenetic mod 0%, HEK293 cAMP ctrl 3.2µM* and UbGFP stabilizer 5%.
